Data published in PubChem BioAssay.
Active and inactive are the calls of the source.

How the values were obtained:
[1] = test system: Plasmodium falciparum Sir2 (PF13_0152, Sir2A); assay: pfSir2 binders on small-molecule microarrays, primary screen, biochemical, small-molecule microarray, 635 nm fluorescence (AID 1098); conditions: small-molecule microarray binding, fluorescence 635 nm; higher = more signal;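 also: score merges spot fluorescence intensity with its signal-to-noise ratio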
[2] = small-molecule microarray binders of probe aDKK1, primary screen, biochemical, biotinylated probe, 635/667 nm fluorescence (AID 1099); conditions: higher = more signal;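 also: score merges 667nm spot fluorescence with signal to noise across triplicate slides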
[3] = small-molecule microarray binders of probe aCHRDL2, primary screen, biochemical, biotinylated probe, 635/667 nm fluorescence (AID 1100); conditions: higher = more signal
[4] = splicing luciferase reporter signal modulators, primary screen, spliceosome inhibition project, cell-based, HEK293, splice +/- reporter (AID 1101); conditions: luminescence, 24 h, higher = more signal, called active from +8 up or from −8 down;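 also: HEK293 cells carrying a splicing-competent luciferase reporter gene; test concentration not given here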
[5] = molecular target: Fibroblast growth factor 10 (Homo sapiens) (UniProt O15520); assay: FGF10 binders on small-molecule microarrays, primary screen, biochemical, small-molecule microarray, 635 nm fluorescence (AID 1102); conditions: FGF10 binding, fluorescence 635 nm, higher = more signal
[6] = test system: glycogen synthase kinase-3 (GSK3A per assay name; protocol says GSK3B); assay: GSK3 binders on small-molecule microarrays, primary screen, biochemical, small-molecule microarray, 635 nm fluorescence, GSK3A (AID 1103); conditions: small-molecule microarray binding, fluorescence 635 nm; higher = more signal; also: the record names both GSK3A and GSK3B
[7] = molecular target: Epidermal growth factor receptor (Homo sapiens) (UniProt P00533); assay: EGFR binders on small-molecule microarrays, primary screen, biochemical, small-molecule microarray, 635 nm fluorescence (AID 1104); conditions: EGFR binding, higher = more signal;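 also: score merges 667 nm emission intensity with spot signal to noise over triplicate slides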
[8] = molecular target: Follistatin-related protein 3 (Homo sapiens) (UniProt O95633); assay: FSTL3 binders on small-molecule microarrays, primary screen, biochemical, small-molecule microarray, 635 nm fluorescence (AID 1105); conditions: FSTL3 binding, higher = more signal;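 also: score merges emission near 667 nm and signal to noise per printed spot across three slides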
[9] = molecular target: Dickkopf-related protein 1 (Homo sapiens) (UniProt O94907); assay: DKK1 binders on small-molecule microarrays, primary screen, biochemical, small-molecule microarray, 635 nm fluorescence scan (AID 1106); conditions: DKK1 binding, higher = more signal;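 also: score merges emission near 667 nm with signal to noise over three replicate slides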
[10] = test system: Inhibin beta A chain (activin A); assay: INHBA (activin A) binders on microarrays, primary screen, biochemical, small-molecule microarray, 635 nm fluorescence scan (AID 1107); conditions: small-molecule microarray binding, higher = more signal;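 also: mouse activin A protein probed at 4.33 µg/mL on printed slides; score merges bound-protein fluorescence near 667 nm with spot signal-to-noise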
[11] = test system: Human papillomavirus type 1a protein E7 (residues 44-93); assay: HPV1a E7 fragment binders on microarrays, primary screen, biochemical, small-molecule microarray, residues 44-93, 635 nm fluorescence (AID 1108); conditions: small-molecule microarray binding, fluorescence 635 nm; higher = more signal;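 also: E7 fragment applied at 1 µg/mL in TBST for 1 h at 4 C; score combines spot fluorescence with its signal to noise ratio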
[12] = modulators of HCV replicon luciferase signal, primary screen, HCV replication inhibitor project, Huh7 cells, luciferase reporter (AID 1109); conditions: 48 h, higher = more signal;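 also: huh7 hepatoma cells harbouring a luciferase neomycin HCV replicon reporter; luciferase luminescence as measure of HCV replicon replication; test concentration not given here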
[13] = molecular target: Left-right determination factor 2 (Homo sapiens) (UniProt O00292); assay: LEFTY2 binders on small-molecule microarrays, primary screen, biochemical, small-molecule microarray, 635 nm fluorescence scan (AID 1110); conditions: LEFTY2 binding, higher = more signal
[14] = molecular target: Calmodulin-1 (Homo sapiens) (UniProt P0DP23); assay: CALM1 binders on microarrays, EGTA buffer, profiling panel, biochemical, small-molecule microarray, Cy5-labelled CALM1 (AID 1111); conditions: Cy5-CALM1 binding fluorescence, higher = more signal;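 also: labelled calmodulin applied in Tris saline Tween buffer holding calcium plus EGTA and DTT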
[15] = molecular target: Calmodulin-1 (Homo sapiens) (UniProt P0DP23); assay: calcium-bound CALM1 binders on microarrays, profiling panel, artefact control for SMM control-protein annotation, biochemical, small-molecule microarray, Cy5-labelled CALM1, plus calcium (AID 1112); conditions: Cy5-CALM1 binding fluorescence, higher = more signal;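 also: score merges spot fluorescence with signal to noise from triplicate slides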
[16] = small-molecule microarray binders of probe aWnt5a, primary screen, biochemical, biotinylated probe, 635/667 nm fluorescence (AID 1113); conditions: higher = more signal;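 also: score merges 667 nm fluorescence intensity with signal-to-noise per printed feature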
[17] = small-molecule microarray binders of probe aShh, primary screen, biochemical, biotinylated probe, 635/667 nm fluorescence (AID 1114); conditions: higher = more signal;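 also: probe is biotin-labelled aShh protein from a stem cell growth factor screen; measures binding of labelled protein to compounds printed on the slide; score merges feature fluorescence at 667 nm with signal-to-noise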
[18] = small-molecule microarray binders of probe aNog, primary screen, biochemical, biotinylated probe, 635/667 nm fluorescence (AID 1115); conditions: higher = more signal;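 also: probe is biotinylated aNog protein used at 0.15 µg/mL for 1 h at 4 C; z-score combines 667 nm fluorescence of each spot with its signal to noise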
[19] = molecular target: Torsin-1A-interacting protein 1 (Homo sapiens) (UniProt Q5JTV8); assay: LAP1 binders from COS7 cell lysate, primary screen, small-molecule microarray, 635/667 nm fluorescence (AID 1116); conditions: COS7-hLAP1 lysate binding, 635 nm fluorescence, higher = more signal
[20] = molecular target: Alpha-bungarotoxin (Bungarus multicinctus) (UniProt P60615); assay: alpha-bungarotoxin binders on microarray, profiling panel, artefact control for SMM control protein annotation, biochemical, small-molecule microarray, Alexa647 label, 635/667 nm fluorescence (AID 1117); conditions: alpha-BTX-A647 binding fluorescence, higher = more signal
Sequence of Alpha-bungarotoxin (Bungarus multicinctus) (P60615 whole entry, looked up): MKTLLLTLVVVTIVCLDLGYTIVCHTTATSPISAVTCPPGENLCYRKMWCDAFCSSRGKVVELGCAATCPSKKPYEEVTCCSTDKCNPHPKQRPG

Sequence of Left-right determination factor 2 (Homo sapiens) (O00292 whole entry, looked up): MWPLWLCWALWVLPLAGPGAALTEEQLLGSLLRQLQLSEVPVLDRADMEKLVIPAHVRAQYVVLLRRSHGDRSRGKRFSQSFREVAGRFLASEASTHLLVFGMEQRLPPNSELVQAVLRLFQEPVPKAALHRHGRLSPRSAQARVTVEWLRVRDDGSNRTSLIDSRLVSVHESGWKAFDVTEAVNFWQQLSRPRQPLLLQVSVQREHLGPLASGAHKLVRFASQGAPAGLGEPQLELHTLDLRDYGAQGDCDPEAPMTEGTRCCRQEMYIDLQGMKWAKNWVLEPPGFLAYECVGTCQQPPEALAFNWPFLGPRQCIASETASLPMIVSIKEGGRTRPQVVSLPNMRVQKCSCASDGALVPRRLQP
Sequence of Fibroblast growth factor 10 (Homo sapiens) (O15520 whole entry, looked up): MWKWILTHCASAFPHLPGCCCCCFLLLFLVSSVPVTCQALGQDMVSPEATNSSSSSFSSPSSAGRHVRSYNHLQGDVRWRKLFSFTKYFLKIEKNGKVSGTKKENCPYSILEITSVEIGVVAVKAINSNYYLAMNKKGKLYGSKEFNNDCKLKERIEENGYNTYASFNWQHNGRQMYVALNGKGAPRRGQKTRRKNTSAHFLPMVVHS
Sequence of Torsin-1A-interacting protein 1 (Homo sapiens) (Q5JTV8 whole entry, looked up): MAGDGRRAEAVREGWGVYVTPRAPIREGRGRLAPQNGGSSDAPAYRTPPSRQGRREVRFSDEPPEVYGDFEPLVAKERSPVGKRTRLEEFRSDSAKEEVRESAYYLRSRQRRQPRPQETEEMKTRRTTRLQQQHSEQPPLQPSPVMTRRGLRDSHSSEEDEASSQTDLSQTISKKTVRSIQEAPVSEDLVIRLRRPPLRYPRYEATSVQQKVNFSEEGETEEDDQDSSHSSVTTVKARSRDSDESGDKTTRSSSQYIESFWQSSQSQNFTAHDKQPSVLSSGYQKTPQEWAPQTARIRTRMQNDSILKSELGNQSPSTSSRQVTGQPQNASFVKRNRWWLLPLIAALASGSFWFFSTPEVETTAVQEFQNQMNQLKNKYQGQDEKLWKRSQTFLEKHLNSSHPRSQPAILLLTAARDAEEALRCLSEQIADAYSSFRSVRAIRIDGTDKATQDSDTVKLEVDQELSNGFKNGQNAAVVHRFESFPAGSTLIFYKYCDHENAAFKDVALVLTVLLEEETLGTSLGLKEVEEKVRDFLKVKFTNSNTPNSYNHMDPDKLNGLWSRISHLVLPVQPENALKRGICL
Sequence of Dickkopf-related protein 1 (Homo sapiens) (O94907 whole entry, looked up): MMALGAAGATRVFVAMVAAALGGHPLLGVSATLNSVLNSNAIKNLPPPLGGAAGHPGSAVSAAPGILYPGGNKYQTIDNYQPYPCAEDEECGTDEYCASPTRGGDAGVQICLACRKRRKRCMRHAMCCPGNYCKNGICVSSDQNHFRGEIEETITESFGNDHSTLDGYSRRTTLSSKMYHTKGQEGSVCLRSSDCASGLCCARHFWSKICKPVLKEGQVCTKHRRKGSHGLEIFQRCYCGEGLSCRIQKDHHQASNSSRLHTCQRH
Sequence of Follistatin-related protein 3 (Homo sapiens) (O95633 whole entry, looked up): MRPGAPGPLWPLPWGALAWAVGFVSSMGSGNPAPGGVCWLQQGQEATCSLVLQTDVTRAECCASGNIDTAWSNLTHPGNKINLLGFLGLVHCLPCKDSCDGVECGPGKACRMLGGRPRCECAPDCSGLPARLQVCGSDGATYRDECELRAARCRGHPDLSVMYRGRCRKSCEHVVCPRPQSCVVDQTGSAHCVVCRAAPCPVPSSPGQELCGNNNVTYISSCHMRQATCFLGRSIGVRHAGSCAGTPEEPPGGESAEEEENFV
Sequence of Epidermal growth factor receptor (Homo sapiens) (P00533 whole entry, looked up): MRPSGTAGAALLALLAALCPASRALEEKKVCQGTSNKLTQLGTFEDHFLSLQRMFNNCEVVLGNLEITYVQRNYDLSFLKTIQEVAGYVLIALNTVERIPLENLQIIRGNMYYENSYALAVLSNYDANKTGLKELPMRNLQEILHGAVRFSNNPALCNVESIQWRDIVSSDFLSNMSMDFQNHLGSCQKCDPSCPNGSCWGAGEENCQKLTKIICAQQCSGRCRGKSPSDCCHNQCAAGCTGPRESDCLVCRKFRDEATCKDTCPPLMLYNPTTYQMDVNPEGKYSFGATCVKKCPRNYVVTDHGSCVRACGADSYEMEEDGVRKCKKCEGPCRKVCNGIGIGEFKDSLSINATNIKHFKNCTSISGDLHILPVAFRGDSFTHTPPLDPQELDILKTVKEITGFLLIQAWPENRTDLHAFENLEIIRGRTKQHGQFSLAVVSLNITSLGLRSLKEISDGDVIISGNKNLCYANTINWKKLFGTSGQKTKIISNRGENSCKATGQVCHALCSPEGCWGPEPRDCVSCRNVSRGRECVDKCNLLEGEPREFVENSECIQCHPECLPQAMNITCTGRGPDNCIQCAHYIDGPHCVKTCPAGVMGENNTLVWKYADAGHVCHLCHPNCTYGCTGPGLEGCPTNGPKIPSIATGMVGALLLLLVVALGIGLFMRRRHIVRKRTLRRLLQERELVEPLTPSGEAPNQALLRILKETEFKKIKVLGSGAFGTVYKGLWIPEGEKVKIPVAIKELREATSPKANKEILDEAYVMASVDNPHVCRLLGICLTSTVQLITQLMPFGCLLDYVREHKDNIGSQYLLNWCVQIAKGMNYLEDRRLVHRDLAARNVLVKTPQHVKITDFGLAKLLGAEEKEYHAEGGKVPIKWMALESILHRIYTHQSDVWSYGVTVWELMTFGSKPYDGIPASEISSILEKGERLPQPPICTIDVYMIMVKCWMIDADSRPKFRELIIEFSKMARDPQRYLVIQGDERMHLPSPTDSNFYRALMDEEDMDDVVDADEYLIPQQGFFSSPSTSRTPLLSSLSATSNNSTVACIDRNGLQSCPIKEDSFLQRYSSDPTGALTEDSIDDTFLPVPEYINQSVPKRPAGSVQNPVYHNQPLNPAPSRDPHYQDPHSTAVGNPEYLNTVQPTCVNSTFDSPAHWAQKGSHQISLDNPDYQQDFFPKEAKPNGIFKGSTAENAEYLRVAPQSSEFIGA

Structure (SMILES)	composite z-score [1]	composite z-score [2]	composite z-score [3]	z-score [4]	composite z-score [5]	composite z-score [6]	composite z-score [7]	composite z-score [8]	composite z-score [9]	composite z-score [10]	composite z-score [11]	z-score [12]	composite z-score [13]	composite z-score [14]	composite z-score [15]	composite z-score [16]	composite z-score [17]	composite z-score [18]	composite z-score [19]	composite z-score [20]
O=C(N1CCOCC1)[C@@]1(Cc2ccccc2)COC(c2ccc(OCCCO)cc2)=N1	0.666	1.23	0.84	-0.694 (inactive)	0.132	0.983	-0.309	-0.65	-0.161	0.573	1.44	-1.95	-0.571	1.16	0.83	-0.0161	-0.288	-0.221	1.38	2.35
CCCc1cc2c(n1CCc1ccc(Cl)cc1)C(C)C1CN(C(=O)c3ccccc3)C(C)(C(=O)OC)C21 (stereo not given)	0.462	1.64	1.59	3.17 (inactive)	0.464	-0.014	-0.403	0.252	-1.92	1.24	0.274	-2.1	-0.338	2.48	1.28	0.16	0.241	1.24	1.53	2.19
O=C(NC1CC1)[C@@H]1c2ccccc2C(=O)N(Cc2ccc(OC(F)(F)F)cc2)[C@H]1c1ccc(CO)cc1	0.572	-0.082	0.111	-0.599 (inactive)	0.567	-0.589	0.0972	0.301	0.864	0.301	1.13	-1.06	0.108	0.168	1.06	-0.0758	-0.0735	-0.399	-0.436	-0.258
C[N+](C)(C)CCCC[C@@H]1NC(=O)[C@H]2C[C@@H](C(=O)NCCCCCNC(=O)CS)[C@@H](c3cccc(OCCO)c3)N2C1=O	1.57	0.242	0.47	1.12 (inactive)	-0.166	0.272	0.412	-0.664	0.0501	0.761	-0.0364	-0.709	-0.259	-0.0728	0.297	-0.103	-0.0626	-0.234	0.707	-0.307
COc1ccc([Si](C)(C)[C@@H]2[C@@H](CC(=O)N3CCC[C@H]3CO)O[C@]3(C(=O)N(Cc4cccc(N5CCCCC5=O)c4)c4ccccc43)[C@H]2C)cc1	1.29	-0.246	-0.115	0.238 (inactive)	0.32	0.523	0.0941	0.747	0.414	0.27	0.845	-2.57	0.415	0.336	0.0654	-0.148	0.0723	0.21	0.191	1.22
